Rows were chosen to be rich in hits. Some 12% of all compounds tested hit in one or more screens of this group.
HP1b binding inh = blocks HP1-beta chromodomain binding to methylated histone tails. P83916. AlphaScreen HP1-beta / biotin-H3K9me3 peptide binding. Potency, µM (highest dose often 114 µM), inactives show at the highest dose activity change, negative = inhibition, actives largely listed as inhibitors. 390,000 tested, 0.56% active. AID 540317; note: nearly all actives have a fitted effect of over 70% in size
Target sequence (P83916 whole entry, looked up): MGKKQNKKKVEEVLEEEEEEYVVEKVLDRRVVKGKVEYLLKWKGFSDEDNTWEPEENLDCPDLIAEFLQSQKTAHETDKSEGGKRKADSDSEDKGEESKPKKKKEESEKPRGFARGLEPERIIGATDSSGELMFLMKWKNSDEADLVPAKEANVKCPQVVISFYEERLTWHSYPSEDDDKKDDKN
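HP1-beta protein (50 nM final) preincubated 30 min at room temperature with biotinylated H3(1-18)K9me3 peptide (50 nM) in PBS pH 7.4, 0.01% Tween-20, then compound added for 30 min. AlphaScreen streptavidin donor/nickel chelate acceptor beads (10 ug/mL final), 30 min dark, luminescence read.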
JMJD2A Tudor = inhibitors of human JMJD2A Tudor domain. O75164. AlphaScreen JMJD2A-Tudor / H3K4me3 peptide binding. Potency, µM (doses to about 114 µM), for inactives: at the top dose activity change, negative = inhibition, actives largely listed as inhibitors. 390,000 tested, 4.4% active. AID 504339; note: % is set by controls: 0 for no effect and ±100 for the full control effect; nearly all actives have a fitted effect of over 50% in size
G9a block = G9a (human) methyltransferase inhibition; Q96KQ7; G9a H3K9 monomethylation, AlphaScreen, 2 h; Potency, µM (series often up to 102 µM), for the others: top-dose activity, negative = inhibition, actives largely listed as inhibitors; 350,000 tested, 8.8% active; AID 504332; note: % is set by controls: 0 for no effect and ±100 for the full control effect; nearly all actives have a fitted effect of over 75% in size
Target sequence (Q96KQ7 913-1193 limits assumed): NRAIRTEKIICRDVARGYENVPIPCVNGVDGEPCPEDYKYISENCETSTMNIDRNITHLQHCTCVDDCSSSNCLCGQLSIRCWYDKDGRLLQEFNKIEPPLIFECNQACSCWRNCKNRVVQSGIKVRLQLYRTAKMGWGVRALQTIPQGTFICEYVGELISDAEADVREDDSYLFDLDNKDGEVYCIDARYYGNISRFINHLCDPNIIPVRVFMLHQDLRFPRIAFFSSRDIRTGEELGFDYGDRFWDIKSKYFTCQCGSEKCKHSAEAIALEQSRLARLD
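G9a (20 nM) was preincubated 15 min with compound, then reacted 2 h at room temperature with 500 nM biotin-H3K9 peptide and 20 µM SAM. Monomethyl-H3K9 detected by AlphaScreen using anti-H3K9me1 antibody.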
Sfp PPTase inh = Sfp phosphopantetheinyl transferase inhibition. Potency, µM, for inactives: largest response in the series, negative = inhibition, most hits filed as inhibitors. 310,000 tested, 3.5% active. Q9F4F7. Biochemical Sfp PPTase activity, qHTS;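 note: the enzyme is Sfp with the accession as filed and its product quenches rhodamine fluorescence; 0% = enzyme reaction without inhibitor and -100% = no enzyme wells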
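Fluorescence-quenching assay: 15 nM Sfp-PPTase preincubated 15 min at room temperature with compound, then 5 uM rhodamine-CoA and 12.5 uM BHQ-2-labelled YbbR peptide added. Fluorescence (ex 525/em 598 nm) read at start and after 30 min; difference gives rate.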
BAZ2B inh = blocks human BAZ2B; AID 504333; AlphaScreen BAZ2B-H3K14Ac peptide displacement; Potency, µM (series often up to 114 µM), for the others: at the highest dose activity change, negative = inhibition, usual class: inhibitors; Q9UIF8; 360,000 tested, 4.4% active; note: % is set by controls: 0 for no effect and ±100 for the full control effect; nearly all actives have a fitted effect of over 60% in size
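AlphaScreen luminescence quantifies BAZ2B engagement of H3K14Ac peptide; the protein and biotinylated peptide are both at 50 nM final, buffer PBS pH 7.4 with 0.01% Tween-20, all steps at room temperature.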
L3MBTL1 inh = L3MBTL1 (human) inhibition; 230,000 tested, 0.66% active; Q9Y468; Potency, µM (series often up to 57.1 µM), for the others: at the top dose activity, negative = inhibition, actives largely listed as inhibitors; AlphaScreen L3MBTL1–H3K9me1 peptide binding; note: % is set by controls: 0 for no effect and ±100 for the full control effect; nearly all actives have a fitted effect of over 60% in size
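AlphaScreen assay: L3MBTL1 (50 nM final) was preincubated 30 min at room temperature with biotinylated H3(1-15)K9me1 peptide (75 nM final), then 30 min with library compounds; streptavidin donor and nickel chelate acceptor beads (10 ug/mL final) added, 30 min dark.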
* hit, by the source's call; ? = inconclusive; · = no result shown; ! = not confirmed by another sample; [ ] = another dose, or the depositor's remark. Calls come from the whole dose curve; as a rule, active = well fitted curve in the direction sought with a large enough effect; inconclusive = small, poorly fitted or top-dose-only effect, or another doubt; inactive = no such curve, though single readings can be large; an effect the other way counts as inactive or inconclusive. Potency is the fitted concentration of half-maximal effect.

SMILES	HP1b binding inh	JMJD2A Tudor	G9a block	Sfp PPTase inh	BAZ2B inh	L3MBTL1 inh
CCOc1ccccc1Nc1nc(-c2ccc(C)cc2)c(CC(=O)O)s1	34%	-17%	7.9µM*	·	-9%	·
CCC(C)(C)NCC(=O)Nc1ccc(OC(F)(F)F)cc1	39%	-9%	-24%[59 µM]	-11%	-3%	·
O=C(NNS(=O)(=O)c1ccc(F)cc1)c1ccccc1	6%	14µM*	·	15%	3%	4%
O=[N+]([O-])c1ccccc1CN1CCN(Cc2c[nH]c3ccccc23)CC1	?	10µM*	32µM*	?	50µM*	1%
CC(C)(C)OC(=O)N1CCC(c2c(C(=O)N3CCOCC3)cnn2-c2cccc(F)c2)CC1	26%	6%	6%[59 µM]	·	9%[57.1 µM]	·
COc1ccc(/C=C/c2nc(-c3ccccc3O)n[nH]2)cc1OC	17%	-28%	10%[59 µM]	4%	-35%	-11%
CCCCC[C@H](O)/C=C/C=C\C/C=C\C/C=C\CCCC(=O)O	·	·	30%[59 µM]	10%	·	·
Cc1cc(C)c2c(c1)N[C@H](c1cccs1)[C@@H]1CCO[C@H]21	27%	-10%	3%	14%	-3%	-4%
O=C(Nc1ccc2nc(-c3ccco3)c(-c3ccco3)nc2c1)N1CCCCCC1	16µM*	13µM*	5µM*	14µM*	11µM*	3.5µM*
COc1ccc2c(c1)CC(C(=O)Nc1ccc(OC)cc1OC)CO2 (stereo unspecified)	36%[57 µM]	-23%	-41%[59 µM]	·	-18%	·
COc1ccc(NCCC(O)c2ccc(Cl)cc2)cc1 (stereo unspecified)	?	56µM*	?	-6%	45µM*	·
CCN(CC)c1ccc(NC(=O)C2CCN(S(=O)(=O)c3ccc4c(c3)oc(=O)n4C)CC2)c(C)c1	13%	-28%	?	·	-11%	·
COc1cc(OC)c(Nc2cc(C)nc3nc(C)nn23)cc1Cl	18%	-14%	?	4%	-5%	2%
Cc1c(C#N)c(N)nc(Cl)c1C#N	21%	-1%	-40%	-12%	-2%	16%
Cc1ccc(NC(=O)N(Cc2cn(C)c3ccccc23)C2CCCCC2)cc1C	8%	-31%	-11%[59 µM]	·	·	·
O=C(CCCN1C(=O)/C(=C/c2cccs2)SC1=S)NNC(=O)c1ccc(F)cc1	25%	-5%	-8%[59 µM]	1%	-1%	4%
Cc1ccc(OCC(=O)NC2=NCCS2)cc1	?	-17%	·	11%	-6%	1%
O=c1[nH]c(=O)n(C2CC(O)C(CO)O2)cc1C(F)(F)F (stereo unspecified)	·	·	-24%[2.33 µM]	16%	·	·
Cc1ccccc1N=Nc1ccc(N=Nc2c(O)ccc3ccccc23)c(C)c1	·	·	1.3µM*	14%	·	·
Fc1ccc(-c2ccc(CNCCSc3nnnn3-c3ccccc3)o2)cc1	-15%	?	13µM*	·	35µM*	·
Cc1ccc(/C=N/n2c(C3CCCCC3)n[nH]c2=S)cc1	-20%	?	10µM*	50µM*	3%	·
O=C1c2ccccc2C(=O)c2cc(S(=O)(=O)Nc3ccccc3)ccc21	?	?	?	-25%	11µM*	-17%
Cc1ccc(C(c2nnnn2C2CCCC2)N2CCc3ccccc32)cc1 (stereo unspecified)	11%	-31%	?	-6%	?	-13%
O=C(Nc1cc(Cl)ccc1Cl)c1ccco1	35%	3%	13%[0.501 µM]	12%	-1%	0%[2.29 µM]
Cc1cc(C)c(Cc2c(C)nc3c(C(=O)NCc4ccco4)cnn3c2C)c(C)c1	-8%	?	?	56µM*	-8%	·
SMILES	HP1b binding inh	JMJD2A Tudor	G9a block	Sfp PPTase inh	BAZ2B inh	L3MBTL1 inh
CCc1ccc(CN(C(=O)c2ccco2)C2CCS(=O)(=O)C2)cc1 (stereo unspecified)	12%	22µM*	?	14%	2%	·
Cc1o[nH]c(=O)c1CCC(N)C(=O)O (stereo unspecified)	·	·	22%[59 µM]	4%	·	·
O=S(=O)(N/N=C\c1ccc(-c2ccccc2Cl)o1)c1ccccc1	?	-36%	7.9µM*	45µM*	?	-28%
O=C(COc1ccccc1F)Nc1ccc(S(=O)(=O)Nc2nccs2)cc1	26%	-12%	16%	12%	-18%	·
COCCOC(=O)C(C#N)c1nc2ccccc2nc1N1CCCC1 (stereo unspecified)	-5%	-24%[57.1 µM]	?	14%	-32%	-5%
O=C(c1ccc(-c2ccccc2Cl)o1)N1CCN(c2ccccc2O)CC1	-17%	?	18µM*	·	?	-19%
COc1cccc(OC)c1OCCN1CCCC1	19%	-22%	·	3%	-5%	1%
COc1ccc(Cl)cc1NC(=S)N1CCN(c2ccccn2)CC1	15%	-10%	?	-19%	4%	1%
O=C(CSC1=NNC(c2ccccn2)S1)Nc1cccc(Cl)c1 (stereo unspecified)	14%	22µM*	·	0%	7.1µM*	·
c1ccc2nc3ccccc3cc2c1	·	·	31%[59 µM]	7%	·	·
COc1ccc(CCNC(=O)/C=C/c2ccco2)cc1OC	-15%	-16%	14µM*	45µM*	-27%	-7%
CCOC(=O)c1c(C)[nH]c(CCC(=O)Nc2ccc(N(CC)CC)cc2C)c1C	2%[57 µM]	?	-49%[59 µM]	·	-18%	·
COc1ccccc1C(=O)NC(=O)COC(=O)c1ccc(Cl)nc1	12%	-21%	5%	·	7%	-9%
C=CC[n+]1c(-c2ccc(OC)cc2)csc1NNC(=O)Nc1ccccc1	-34%	50µM*	14µM*	50µM*	10µM*	·
Cc1cc(C(=O)COC(=O)c2ccc(O)cc2)c(C)n1Cc1ccco1	?	?	?	-22%	50µM*	-17%
O=C(CSc1ccccc1C(=O)O)NCc1ccccc1	17%	-8%	-45%	27%	-9%	8%
Cc1c(NC(=O)c2cccnc2C(=O)O)cccc1C(=O)O	?	2.5µM*	8.9µM*	?	35µM*	-1%
Oc1ccc(N=Nc2c(O)ccc3ccccc23)cc1	?	10µM*	8.9µM*	?	6.3µM*	18µM*
O=C(O)c1ncc(Cl)c(Cl)c1Cl	22%	50µM*!	50µM*	4%	-15%	9%
